High-throughput results as filed in PubChem BioAssay.
In the library only some 2.7% were active in any assay of this set; here they are far more common.
ALOX12 inh = blocks human arachidonate 12S-lipoxygenase; purified 12hLO, xylenol orange hydroperoxide absorbance; Potency, µM (titrated, usually from 108 µM), inactives show at the top dose activity change, negative = inhibition, usual class: inhibitors; hit rate 1.1% among 580,000; further: on the % scale 0 is the no-effect control and ±100 the full control effect
Target sequence (P18054 whole entry, looked up): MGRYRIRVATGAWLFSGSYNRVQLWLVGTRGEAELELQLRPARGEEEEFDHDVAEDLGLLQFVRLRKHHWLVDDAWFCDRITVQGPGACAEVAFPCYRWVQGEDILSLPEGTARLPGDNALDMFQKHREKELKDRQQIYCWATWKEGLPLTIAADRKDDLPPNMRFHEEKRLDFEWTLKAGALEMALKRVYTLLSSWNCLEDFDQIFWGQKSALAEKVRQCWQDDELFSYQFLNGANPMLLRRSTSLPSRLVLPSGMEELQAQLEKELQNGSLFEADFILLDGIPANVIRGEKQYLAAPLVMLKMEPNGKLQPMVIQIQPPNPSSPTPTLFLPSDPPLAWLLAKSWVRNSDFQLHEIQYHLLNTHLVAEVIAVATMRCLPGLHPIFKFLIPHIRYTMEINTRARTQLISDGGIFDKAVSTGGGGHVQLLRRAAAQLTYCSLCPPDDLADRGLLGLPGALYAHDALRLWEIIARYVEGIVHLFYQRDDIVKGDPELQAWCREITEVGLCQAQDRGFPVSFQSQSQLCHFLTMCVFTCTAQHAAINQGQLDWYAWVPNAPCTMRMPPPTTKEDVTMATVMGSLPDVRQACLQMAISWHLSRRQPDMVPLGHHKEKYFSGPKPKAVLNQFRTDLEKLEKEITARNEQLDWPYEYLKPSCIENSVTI
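Purified human 12hLO (150 nM final) in 25 mM Hepes, 0.01% Triton X-100, pH 7.0 was preincubated 15 min at room temperature with compound. Then 40 uM arachidonic acid was added, 30 min. Hydroperoxide was read by Fe-XO absorbance ratio 573/405 nm.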
ATXN2 expr inh = ATXN2 expression inhibition. AID 1745845. Potency, µM (top dose mostly 57 µM), for inactives: top-dose activity change, negative = inhibition, most hits filed as inhibitors. HEK-293 ATXN2-luciferase reporter, luminescence, 24 h. hit rate 0.72% among 360,000; further: on the % scale 0 is the no-effect control and ±100 the full control effect; nearly all actives have a fitted effect of over 55% in size
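ATXN2-luciferase reporter cells (luciferase flanked by upstream and downstream ATXN2 gene portions) were treated 24 h at 37 °C with compounds at up to 57 uM. SteadyGlo luminescence gave expression; GF-AFC fluorescence gave viability.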
TGFb inhibitor = inhibitors of TGF-b signaling; HepG2 CAGA-GFP TGF-b/SMAD3 reporter, GFP fluorescence, 18 h; TGF-beta stimulated, 500 pg/mL final; Potency, µM (doses to about 46.1 µM), inactives show at the top dose activity, negative = inhibition, usual class: inhibitors; hit rate 1.2% among 410,000; AID 588855; further: on the % scale 0 is the no-effect control and ±100 the full control effect; nearly all actives have a fitted effect of over 65% in size
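TGF-beta reporter screen: HEPG2 CAGA-GFP, 1% FBS, 500 pg/mL TGF-beta final, 18 h; per-cell GFP summed per well; curves fitted and categorized by class.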
HepG2 viability = counter-screen for TGF-b inhibitors: cytotoxicity in HepG2 cells; hit rate 0.76% among 410,000; AID 588856; Potency, µM (highest dose often 46.1 µM), for inactives: at the top dose activity change, negative = cytotoxicity, actives largely listed as cytotoxic; HepG2 CAGA-GFP viability, ATP luminescence, 18 h
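HepG2 CAGA-GFP cells (1000/well, DMEM with 1% FBS) received compound, then TGF-beta at 500 pg/mL final, and were incubated 18 hours at 37 degrees C. Viability was read by CellTiter-Glo luminescence. Media-only wells were set as complete cell-killing and DMSO as no toxicity.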
S2 tox = viability counter-screen for ATXN expression inhibitors | S2 cells (HEK-293 line with an ATXN2-luciferase reporter) viability, CellTiter-Fluor protease fluorescence, 24 h | Potency, µM (doses to about 56.7 µM), usual class: cytotoxic | hit rate 0.49% among 400,000 | AID 651635; further: nearly all actives have a fitted effect of over 40% in size
Starred values were filed as active, the others as inactive; i = inactive; ? = inconclusive; / = no result shown; [ ] = dose if it differs, or a comment. The call rests on the fitted dose curve; in most records, active means well fitted curve in the direction sought with a large enough effect; inconclusive means small, poorly fitted or top-dose-only effect, or another doubt; inactive means no such curve, though single readings can be large; an effect the other way counts as inactive or inconclusive. Potency means the concentration at half of the fitted maximal effect.

SMILES	ALOX12 inh	ATXN2 expr inh	TGFb inhibitor	HepG2 viability	S2 tox
COc1cc2ncnc(Nc3cccc(Cl)c3)c2cc1OC	0%[57.4 µM]	-14%	?	-38%	/
CCn1c(O)c(/C=C2\C=NN=C2c2ccc(C)cc2)sc1=S	?	3%	-8%	-6%	i
Cc1ccn2c(Cc3ccccc3)c(-c3ccc(Br)cc3)nc2c1	?	0%	9%	-2%	14µM*
COc1ccc(C[C@H]2CN3C(=NC[C@@H]3Cc3ccc(O)cc3)N2C[C@H](C)NC(=O)CCC2CCCCC2)cc1	-23%	?	?	-15%	?
Cc1ccc2nc(N(CCCN(C)C)C(=O)c3cc(-c4cccs4)nc4ccccc34)sc2c1	-78%	?	16µM*	11µM*	32µM*
OC(c1ccc(Cl)cc1)c1ncc(-c2cccc(C(F)(F)F)c2)[nH]1 (configuration not stated)	-13%	?	?	10µM*	i
CCC(C(=O)Nc1cccc(C(C)=O)c1)n1c(=O)c(-c2ccccc2NC(C)=O)nc2ccccc21 (configuration not stated)	0%	/	/	/	/
CCC[C@@H](CN[C@@H](CNC)[C@H](C)CC)NCC1CCC(C(C)(C)C)CC1 (some centres not stated)	-8%	?	?	-119%	/
Cc1c(C(=O)N(C)Cc2ccccc2)sc2nc(-c3ccc(F)cc3)cn12	8%	/	13µM*	-61%	/
O=[N+]([O-])c1ccc(C2Nc3cccc4cccc(c34)N2)cc1	40µM*	-5%	5%	-6%	i
CCC(=O)OC1(C)C(=O)C2=COC(c3ccc(OC)cc3)=CC2=C(Br)C1=O (configuration not stated)	50µM*	-11%	?	3%	?
Cc1cc(C)c2sc(N(Cc3cccnc3)C(=O)CCS(=O)(=O)c3ccccc3)nc2c1	?	/	2.5µM*	7.1µM*	/
Cc1noc(C)c1[S+](=O)([O-])N1CCC2OCCN(Cc3ccccc3)C(=O)C2C1 (configuration not stated)	100µM*	/	/	/	/
Nc1[nH]c(C(=O)c2ccccc2)c(-c2ccccc2Br)c1C(=O)NCCc1c[nH]c2ccccc12	-7%	?	/	/	20µM*
COc1cc2nc(-c3ccc(N4CCN(C)CC4)cc3)nc(NCCN3CCOCC3)c2cc1OC	-35%[57.4 µM]	0.39µM*	/	/	/
COc1ccc(NC(=O)c2nc(S(=O)(=O)Cc3ccc(C)cc3)ncc2Cl)cc1	-24%	/	/	8.9µM*	/
Cc1ccc(-c2cnc(CCC(=O)NCC(CC(C)C)N3CCOCC3)o2)cc1C (configuration not stated)	-20%	/	/	/	/
N#C/C(=C\c1ccc(-c2ccc(Cl)cc2Cl)o1)c1nc2ccccc2[nH]1	11µM*	/	/	/	/
O=[N+]([O-])c1cc(Cl)ccc1N1CCCCC1	-12%	-13%	0%	-11%	i
N#Cc1c(NC(=O)c2ccccc2Cl)n(Cc2ccccc2)c2nc3ccccc3nc12	?	-39%	7.9µM*	-27%	i
COc1cc(OC)cc(-c2nc3n(n2)C(c2ccncc2)C2=C(CC(C)(C)CC2=O)N3)c1 (configuration not stated)	30%	/	/	/	/
N/C(=N\OC(=O)c1ccc2ccccc2c1)c1ccccn1	14%	11µM*	-9%	-41%	i
Cc1ccc(C(C)C)c(OCc2ccc(C(=O)N/N=C/c3ccc(O)cc3O)cc2)c1	-9%	10µM*	?	-96%	?
CC(=O)NNC(=S)Nc1cccc(Cl)c1Cl	25%	/	/	/	/
CCCCCCCC(=O)Nc1ccc(C(=O)N/N=C/c2cccc([N+](=O)[O-])c2)cc1	0%	?	-9%	8%	7.9µM*
SMILES	ALOX12 inh	ATXN2 expr inh	TGFb inhibitor	HepG2 viability	S2 tox
Cc1cc(C(C)(C)c2ccc(OC(=O)c3ccccc3F)c(C)c2)ccc1OC(=O)c1ccccc1F	8%	/	/	/	/
COc1ccc(N(Cc2cccs2)C(=O)Nc2cccc(Cl)c2)cc1	16µM*	/	?	-20%	/
COc1ccc(C(=O)N[C@H]2C[C@@H]3CC[C@H]2C3)cc1OC	1%	/	/	/	/
O=C1NCCCCCCN(Cc2ccncc2)[C@@H]2CN(C(=O)Nc3ccc4c(c3)OCCO4)CC[C@H]12	3%	/	/	/	/
Cc1ccc(N(C(=O)Cc2cccs2)C(C(=O)NC2CCCCC2)c2ccccn2)cc1C (configuration not stated)	?	-17%	?	-53%	28µM*
COc1ccc(CCN2Cc3cc(NC(=O)c4ccccc4)ccc3OC(C)C2=O)cc1 (configuration not stated)	50%	/	/	/	/
CC1=C(C(=O)OCC(F)(F)C(F)(F)F)C(c2ccc3c(c2)OCO3)NC(=O)N1 (configuration not stated)	-10%	/	/	/	/
Cc1ccc(/C=C/C(=O)OC(C)C(=O)c2ccc(C)c(C)c2)o1 (configuration not stated)	6.3µM*	/	/	/	/
Cc1ccsc1/C=C/C1=Cc2c(sc(NC(=O)CSc3n[nH]c(N)n3)c2C#N)C(C)(C)C1	?	?	10µM*	13µM*	i
COC(=O)c1ccccc1NC1=C/C(=N\S(=O)(=O)c2ccc(C(=O)O)cc2)c2ccccc2C1=O	/	?	8.9µM*	16µM*	18µM*
Cc1ccc(O)c(CNc2cnc3ccccc3c2)c1	-8%	8%	-19%	-12%	i
Nc1c(Cl)ncnc1N/N=C/c1ccc2ccccc2n1	?	7.9µM*	4.5µM*	-20%	10µM*
CC(C)CCNC(=O)Nc1ccc2c(c1)N(C)C(=O)c1ccccc1S2	-2%	?	22µM*	-60%	35µM*
CCc1cc2c(N3CCCCC3)ncnc2s1	28µM*	-9%	?	-8%	?
CCOC(=O)C1CCCN(CC(=O)/C=C2/N(C)c3ccccc3C2(C)C)C1 (configuration not stated)	?	-9%	9%	-31%	?
CCC1=NN(C(=O)c2ccccc2O)C(O)(c2ccccc2)C1 (configuration not stated)	-28%	-39%	13µM*	14µM*	/
Cc1ccc(CN2CCCC(c3nn(-c4ccc(Cl)cc4)c(=O)[nH]3)C2)cc1 (configuration not stated)	18µM*	/	/	/	/
Cc1ccc(C(=O)c2sc(Nc3ccc(F)cc3)nc2N)c(C)c1	?	?	13µM*	-75%	i
CC[C@@]1(O)C(=O)OCc2c1cc1n(c2=O)Cc2cc3cc(O)ccc3nc2-1	?	0.038µM*	/	/	/
CCOC(=O)c1ccc(N2C(=O)c3n[nH]c(C)c3C2c2ccccn2)cc1 (configuration not stated)	-18%	-5%	-7%	-11%	i
c1cncc(-c2nc(N3CCC3)c3ccccc3n2)c1	-2%	/	/	/	/
CC(NNC(=O)C(O)(c1ccccc1)c1ccccc1)c1ccccc1 (configuration not stated)	8%	/	/	/	/
Cc1ccc(-c2cn3c(n2)CO[C@@H](CNCc2ccc(Cl)cc2)C3)cc1	13µM*	/	/	/	/
CS(=O)(=O)c1ccc(C(=O)OCC(=O)Nc2ccc(OC(F)(F)F)cc2)cc1[N+](=O)[O-]	/	/	?	-105%	/
